PubChem BioAssay AID588342 (National Center for Advancing Translational Sciences (NCATS), 2011)
Values joined by “and” are separate entries in the source; they are usually repeats but may differ in a detail not shown here. Equal values may be shown once. The campaign covered roughly 360,000 compounds. About 25,000 (6.9%) were called active. Roughly 9% stayed inconclusive and do not appear here. The call rests on the fitted dose curve; in most records, active means well fitted inhibition curve with a large enough effect; inconclusive means small, poorly fitted or top-dose-only effect; inactive means flat fitted curve, though single readings scatter. Only a selection was taken, and actives are over-represented in it overall. A structure can be active in one record and inactive in another.
Further: nearly all actives have a fitted effect of over 55% in size.
Potency means the concentration at half of the fitted maximal effect.
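Wherever activity change, negative = inhibition is given: plate controls were vehicle for no effect and reference inhibitor for full effect.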

The compounds below were run against Luciferin 4-monooxygenase (Photinus pyralis) (UniProt P08659) (assay: qHTS profiling assay for firefly luciferase inhibitor/activator using purifed enzyme and Km concentrations of substrates (counterscreen for miR-21 project)). Conditions: purified FLuc, luminescence inhibition; series mostly up to 57.5 µM; activity change, negative = inhibition: at the top concentration.
Luciferin 4-monooxygenase (Photinus pyralis), sequence (P08659 whole entry, looked up): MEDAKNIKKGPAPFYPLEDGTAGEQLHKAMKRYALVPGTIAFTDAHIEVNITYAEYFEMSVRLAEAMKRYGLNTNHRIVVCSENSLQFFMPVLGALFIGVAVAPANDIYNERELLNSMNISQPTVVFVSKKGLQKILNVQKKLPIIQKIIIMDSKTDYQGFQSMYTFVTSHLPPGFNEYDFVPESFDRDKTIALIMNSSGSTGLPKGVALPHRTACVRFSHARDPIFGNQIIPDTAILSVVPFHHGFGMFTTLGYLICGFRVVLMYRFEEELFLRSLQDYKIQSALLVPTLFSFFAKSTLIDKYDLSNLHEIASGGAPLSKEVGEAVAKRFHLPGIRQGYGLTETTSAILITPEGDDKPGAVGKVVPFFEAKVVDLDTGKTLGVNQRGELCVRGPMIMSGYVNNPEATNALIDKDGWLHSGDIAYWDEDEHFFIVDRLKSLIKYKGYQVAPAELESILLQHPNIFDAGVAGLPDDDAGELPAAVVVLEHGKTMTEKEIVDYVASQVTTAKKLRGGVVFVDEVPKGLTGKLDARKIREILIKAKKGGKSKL
Outline: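 Purified P. pyralis luciferase (10nM final) with 10uM D-luciferin and 10uM ATP (Km levels) in 50mM Tris acetate pH 7.5, 10mM Mg acetate, 0.01% Tween-20, 0.05% BSA; qHTS 6-point titration, ~60 µM downward; luminescence read.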
`Cn1nnnc1SCCNCc1ccc(Cl)c(Cl)c1` was tested, and the “activity change, negative = inhibition” value was -6.85% (inactive).
In the case of `COc1ccc(-c2nnn(Cc3nc(N)nc(N4CCCCC4)n3)n2)cc1`, the “activity change, negative = inhibition” value is reported as 0.313% (inactive).
With `C/C(=C\C(=O)c1ccc(Br)cc1)N1CCCCC1` the Potency was 15.1 µM (active).
With `CC(=O)Oc1ccc(-c2nc3c(C)cccc3c(=O)o2)cc1` the “activity change, negative = inhibition” value was -16.3% (inactive).
With `Cc1cc(/C=N/Nc2ccc([N+](=O)[O-])cn2)c(C)n1-c1cccc(C(=O)O)c1` the “activity change, negative = inhibition” value was -16.1% (inactive).
`O=C(COc1cc(Cl)c(Cl)cc1Cl)NCCc1ccccn1` was tested, and the “activity change, negative = inhibition” value was -2.83% (inactive).
In the case of `Cc1ccccc1-n1c(SCC(=O)NCc2cccs2)nnc1-c1ccncc1`, the “activity change, negative = inhibition” value is reported as -0.77% (inactive).
With `CCN(CC(=O)Nc1ccc2c(c1)OCO2)S(=O)(=O)c1ccccc1` the “activity change, negative = inhibition” value was -11.9% (inactive).
`O=C(NCCCn1ccnc1)c1cc2c(s1)CCCC2` was tested, and the “activity change, negative = inhibition” value was -19.1% (inactive).
For `COc1ccc(CNC(=O)c2ccc(Br)s2)cc1OC`, the “activity change, negative = inhibition” value was -0.0596% (inactive).
With `CCNC(=O)c1ccc(OCC(=O)Nc2ccc(F)cc2)c(OC)c1` the “activity change, negative = inhibition” value was -8.62% (inactive).
`COC(=O)c1cccc(NS(C)(=O)=O)c1` was tested, and the “activity change, negative = inhibition” value was 0.196% (inactive).
In the case of `CC(=O)Nc1cccc(C(=O)OCN2C(=O)c3ccccc3C2=O)c1`, the “activity change, negative = inhibition” value is reported as -1.02% (inactive).
For `Cc1cccc(-c2nc(CS(=O)CC(=O)NC(C)CCc3ccccc3)c(C)o2)c1` (configuration not stated), the “activity change, negative = inhibition” value was -2.47% (inactive).
`CC(=O)c1ccc(N2CCN(C3C(=O)c4ccccc4N3C(C)=O)CC2)cc1` (configuration not stated) was tested, and the “activity change, negative = inhibition” value was -11.4% (inactive).
For `Cc1ccc(/C=C2\CCn3c2nc2cc(C(=O)O)ccc2c3=O)c(C)c1`, the “activity change, negative = inhibition” value was 4.09% (inactive).
With `Cc1c(Br)c([N+](=O)[O-])nn1CC(=O)N1CCN(Cc2ccccc2)CC1` the Potency was 13.5 µM (active).
With `CC(C)CCN1CCC(C)(NC(=O)c2ccccc2)C1=O` (configuration not stated) the “activity change, negative = inhibition” value was 0.614% (inactive).
With `COc1ccc(Cl)cc1S(=O)(=O)N1CCC(c2ccncc2)CC1` the “activity change, negative = inhibition” value was -1.34% (inactive).
In the case of `Cn1cc[n+](C)c1COc1ccc(C=O)cc1`, the “activity change, negative = inhibition” value is reported as -0.526% (inactive).
In the case of `CSc1ncc(C(=O)NCc2ccccc2Cl)c(C(F)(F)F)n1`, the “activity change, negative = inhibition” value is reported as 1.14% (inactive).
With `CCCC[C@]12Cc3cc(OC)c(OC)cc3C(O1)C1=C(CC3(CCCCC3)OC1=O)O2` the activity change, negative = inhibition was -0.0926% [at 11.5 µM] (inactive).
`CCOc1ccccc1NC(=O)Cn1ncc2ccc([N+](=O)[O-])cc21` was tested, and the “activity change, negative = inhibition” value was -1.68% (inactive).
With `O=C(CN1CCN(C(=O)c2cccc(F)c2)CC1)Nc1ccccc1F` the “activity change, negative = inhibition” value was 2.19% (inactive).
With `CN(Cc1ccco1)S(=O)(=O)c1nnc(NC(=O)c2ccccc2)s1` the Potency was “inactive and 23.9 µM (active)”.
With `O=C(c1cccc([N+](=O)[O-])c1)N1CCN(Cc2ccccc2)CC1` the “activity change, negative = inhibition” value was -2.8% (inactive).
`Cc1ccc(CCNC(=O)c2ccc3c(c2)N(Cc2cc(C)ccc2C)C(=O)c2ccccc2S3=O)cc1` (configuration not stated) was tested, and the “activity change, negative = inhibition” value was 1.69% (inactive).
In the case of `Cc1cc(F)ccc1NS(=O)(=O)c1ccc(-n2cccn2)cc1`, the “activity change, negative = inhibition” value is reported as -17.4% (inactive).
`CC(=O)c1sc(N/N=C\c2ccc(C)cc2)nc1C` was tested, and the Potency was 2.39 µM (active).
`Cc1ccc(CNC(=O)c2c(O)nc3c(C)cccn3c2=O)cc1` was tested, and the “activity change, negative = inhibition” value was -7.24% (inactive).
With `COc1ccccc1OCC(=O)O/N=C(\N)c1ccccn1` the Potency was 19 µM (active).
For `O=C(Nc1nnc(CCN2CCCCC2)s1)c1cccc(Cl)c1`, the “activity change, negative = inhibition” value was -2.89% (inactive).
`Cc1ccc(N2C(=O)C3N=NN(CC(=O)N4N=C(c5cccc6ccccc56)CC4c4ccccc4)C3C2=O)cc1` (configuration not stated) was tested, and the “activity change, negative = inhibition” value was -0.523% (inactive).
For `Cc1occc(=O)c1OCc1ccc(F)cc1`, the “activity change, negative = inhibition” value was -0.892% (inactive).
`CCOc1cc(/C=C(\C#N)C(=O)Nc2ccccc2C)ccc1OCc1cc(=O)n2nc(CC)sc2n1` was tested, and the “activity change, negative = inhibition” value was 0.577% (inactive).
`O=C1CC(c2ccccc2)=NN1c1ccc([N+](=O)[O-])cc1` was tested, and the Potency was 13.5 µM (active).
With `CCOc1ccc(NC(=O)CCC(=O)NNC(=O)NC2CCCCC2)cc1` the “activity change, negative = inhibition” value was 1.41% (inactive).
In the case of `COc1ccc(CCNC(=O)c2ccccc2-c2ccccc2C(=O)O)cc1OC`, the “activity change, negative = inhibition” value is reported as 2.35% (inactive).
With `O=C(CSc1nnc(COc2ccc(Cl)cc2)n1Cc1ccco1)N1CCNC1=O` the “activity change, negative = inhibition” value was 5.23% (inactive).
With `CC(C)OCCCNC(=O)CNC(=O)c1cccs1` the “activity change, negative = inhibition” value was 0.296% (inactive).
`Cc1oc(C)c(C(=O)NCCCC(=O)O)c1C(=O)NCCCC(=O)O` was tested, and the “activity change, negative = inhibition” value was -0.349% (inactive).
`CSc1ccc(/C=N\NC(=O)CC(=O)NC(C)C)cc1` was tested, and the “activity change, negative = inhibition” value was -5.08% (inactive).
In the case of `CCOC(=O)C1(Cc2ccccc2C)CCCN(C(=O)c2ccc(COC)o2)C1` (configuration not stated), the Potency is reported as 21.3 µM (active).
With `OCCNc1nc(Nc2ccc(Cl)c(Cl)c2)nc2ccccc12` the Potency was 6.01 µM (active).
`COC(=O)Cc1cc(=O)n(-c2nc3ccccc3s2)[nH]1` was tested, and the Potency was 16.9 µM (active).
For `FC(F)(F)c1cccc(N/N=C/c2ccccc2)c1`, the Potency was 12 µM (active).
In the case of `O=C(/C=C/c1cccs1)c1cc(Cl)ccc1OC(=O)N1CCOCC1`, the “activity change, negative = inhibition” value is reported as -0.486% (inactive).
With `CCN(CC)C(=O)CSC1c2ccccc2C(=O)N1c1ccccc1` (configuration not stated) the “activity change, negative = inhibition” value was -6.61% (inactive).
With `COc1cc(Cl)c(C)cc1NC(=O)CN1CCCCCC1` the “activity change, negative = inhibition” value was -4.1% (inactive).
In the case of `O=C(NCCC1=CCCCC1)C1CCN(Cc2cnn(-c3ccccc3)c2-n2cccc2)CC1`, the “activity change, negative = inhibition” value is reported as 0.886% (inactive).
With `CCCn1nc(C(=O)OCc2nc(N)nc(Nc3ccccc3C)n2)c2ccccc2c1=O` the “activity change, negative = inhibition” value was -1.32% (inactive).
In the case of `COc1ccccc1C(=O)NC(=O)COC(=O)c1ccco1`, the “activity change, negative = inhibition” value is reported as 12.2% (inactive).
